The supplement of paper PMC4466140

target: CaNbp2; assay: SPOT peptide array binding signal intensity (averaged, normalized) (arbitrary units (background-subtracted, floor 0; scale differs between SH3 domains)); higher = stronger binding of the SH3 domain to the peptide
Summary of the method: (§1)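 GST-fused SH3 domains from four yeast species were expressed in E. coli BL21(DE3), purified on glutathione Sepharose and incubated at 10 μg/ml overnight at 4°C in TBS-based blocking buffer on cellulose membranes carrying synthetic 15-mer peptides, with cysteines replaced by serines. Bound protein was detected with anti-GST antibody, an HRP anti-mouse secondary and luminol, then imaged and quantified with Genespotter. Binding signal is the normalized, background-subtracted spot intensity averaged over replicates, in arbitrary units that differ between domains.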

Binder | SPOT peptide array binding signal intensity
RKQRSIPLSPIVPES | 297
YLTRPLPSTPNEDSR | ≤ 0

target: CaRvs167; assay: as above
Summary of the method: as §1

Binder | SPOT peptide array binding signal intensity
RKQRSIPLSPIVPES | 5.17
YLTRPLPSTPNEDSR | 144

target: CaRvs167-3; assay: as above
Summary of the method: as §1

Binder | SPOT peptide array binding signal intensity
RKQRSIPLSPIVPES | 1.25
YLTRPLPSTPNEDSR | ≤ 0

target: CaSho1; assay: as above
Summary of the method: as §1

Binder | SPOT peptide array binding signal intensity
RKQRSIPLSPIVPES | 83
YLTRPLPSTPNEDSR | 1020

target: CaSla1-D1-D2; assay: as above
Summary of the method: as §1

Binder | SPOT peptide array binding signal intensity
RKQRSIPLSPIVPES | 15
YLTRPLPSTPNEDSR | ≤ 0

target: CaSla1-D3; assay: as above
Summary of the method: as §1

Binder | SPOT peptide array binding signal intensity
RKQRSIPLSPIVPES | ≤ 0
YLTRPLPSTPNEDSR | ≤ 0

target: ScAbp1; assay: as above
Summary of the method: as §1

Binder | SPOT peptide array binding signal intensity
RKQRSIPLSPIVPES | 11
YLTRPLPSTPNEDSR | 3.5

target: ScBbc1; assay: as above
Summary of the method: as §1

Binder | SPOT peptide array binding signal intensity
RKQRSIPLSPIVPES | 20.2
YLTRPLPSTPNEDSR | 5

target: ScBem1-D1; assay: as above
Summary of the method: as §1

Binder | SPOT peptide array binding signal intensity
RKQRSIPLSPIVPES | 7
YLTRPLPSTPNEDSR | ≤ 0

target: ScBzz1-D1; assay: as above
Summary of the method: as §1

Binder | SPOT peptide array binding signal intensity
RKQRSIPLSPIVPES | 25.5
YLTRPLPSTPNEDSR | 6.5

target: ScBzz1-D2; assay: as above
Summary of the method: as §1

Binder | SPOT peptide array binding signal intensity
RKQRSIPLSPIVPES | 12.5
YLTRPLPSTPNEDSR | 14

target: ScCyk3; assay: as above
Summary of the method: as §1

Binder | SPOT peptide array binding signal intensity
RKQRSIPLSPIVPES | 37
YLTRPLPSTPNEDSR | ≤ 0

target: ScFus1; assay: as above
Summary of the method: as §1

Binder | SPOT peptide array binding signal intensity
RKQRSIPLSPIVPES | 98
YLTRPLPSTPNEDSR | ≤ 0

target: ScHof1; assay: as above
Summary of the method: as §1

Binder | SPOT peptide array binding signal intensity
RKQRSIPLSPIVPES | 0.5
YLTRPLPSTPNEDSR | 9.5

target: ScHse1; assay: as above
Summary of the method: as §1

Binder | SPOT peptide array binding signal intensity
RKQRSIPLSPIVPES | 679
YLTRPLPSTPNEDSR | ≤ 0

target: ScLsb1; assay: as above
Summary of the method: as §1

Binder | SPOT peptide array binding signal intensity
RKQRSIPLSPIVPES | 1.75
YLTRPLPSTPNEDSR | 20

target: ScLsb2; assay: as above
Summary of the method: as §1

Binder | SPOT peptide array binding signal intensity
RKQRSIPLSPIVPES | 2
YLTRPLPSTPNEDSR | 2.5

target: ScLsb3; assay: as above
Summary of the method: as §1

Binder | SPOT peptide array binding signal intensity
RKQRSIPLSPIVPES | 243
YLTRPLPSTPNEDSR | 3260

target: ScLsb4; assay: as above
Summary of the method: as §1

Binder | SPOT peptide array binding signal intensity
RKQRSIPLSPIVPES | 9
YLTRPLPSTPNEDSR | 706

target: ScMyo3; assay: as above
Summary of the method: as §1

Binder | SPOT peptide array binding signal intensity
RKQRSIPLSPIVPES | 7
YLTRPLPSTPNEDSR | 3

target: ScMyo5; assay: as above
Summary of the method: as §1

Binder | SPOT peptide array binding signal intensity
RKQRSIPLSPIVPES | 6.25
YLTRPLPSTPNEDSR | ≤ 0

target: ScNbp2; assay: as above
Summary of the method: as §1

Binder | SPOT peptide array binding signal intensity
RKQRSIPLSPIVPES | 142
YLTRPLPSTPNEDSR | ≤ 0

target: ScPex13; assay: as above
Summary of the method: as §1

Binder | SPOT peptide array binding signal intensity
RKQRSIPLSPIVPES | 4.5
YLTRPLPSTPNEDSR | 992

target: ScRvs167; assay: as above
Summary of the method: as §1

Binder | SPOT peptide array binding signal intensity
RKQRSIPLSPIVPES | 39.7
YLTRPLPSTPNEDSR | 417

target: ScSho1; assay: as above
Summary of the method: as §1

Binder | SPOT peptide array binding signal intensity
RKQRSIPLSPIVPES | 284
YLTRPLPSTPNEDSR | 3780

target: ScSla1-D1-D2; assay: as above
Summary of the method: as §1

Binder | SPOT peptide array binding signal intensity
RKQRSIPLSPIVPES | 193
YLTRPLPSTPNEDSR | 17.5

target: ScSla1-D3; assay: as above
Summary of the method: as §1

Binder | SPOT peptide array binding signal intensity
RKQRSIPLSPIVPES | 57.2
YLTRPLPSTPNEDSR | 1

target: SpAbp1-D1; assay: as above
Summary of the method: as §1

Binder | SPOT peptide array binding signal intensity
RKQRSIPLSPIVPES | 85
YLTRPLPSTPNEDSR | ≤ 0

target: SpBbc1; assay: as above
Summary of the method: as §1

Binder | SPOT peptide array binding signal intensity
RKQRSIPLSPIVPES | 0.25
YLTRPLPSTPNEDSR | ≤ 0

target: SpBzz1-D1; assay: as above
Summary of the method: as §1

Binder | SPOT peptide array binding signal intensity
RKQRSIPLSPIVPES | 171
YLTRPLPSTPNEDSR | 74.5

target: SpBzz1-D2; assay: as above
Summary of the method: as §1

Binder | SPOT peptide array binding signal intensity
RKQRSIPLSPIVPES | 0.5
YLTRPLPSTPNEDSR | ≤ 0

target: SpCyk3; assay: as above
Summary of the method: as §1

Binder | SPOT peptide array binding signal intensity
RKQRSIPLSPIVPES | 1.5
YLTRPLPSTPNEDSR | 150

target: SpHof1; assay: as above
Summary of the method: as §1

Binder | SPOT peptide array binding signal intensity
RKQRSIPLSPIVPES | 26.8
YLTRPLPSTPNEDSR | 2260

target: SpHof1-2; assay: as above
Summary of the method: as §1

Binder | SPOT peptide array binding signal intensity
RKQRSIPLSPIVPES | 2.25
YLTRPLPSTPNEDSR | 1610

target: SpHof1-3; assay: as above
Summary of the method: as §1

Binder | SPOT peptide array binding signal intensity
RKQRSIPLSPIVPES | 340
YLTRPLPSTPNEDSR | 776

target: SpHse1; assay: as above
Summary of the method: as §1

Binder | SPOT peptide array binding signal intensity
RKQRSIPLSPIVPES | 293
YLTRPLPSTPNEDSR | 1.75

target: SpLsb1; assay: as above
Summary of the method: as §1

Binder | SPOT peptide array binding signal intensity
RKQRSIPLSPIVPES | 2
YLTRPLPSTPNEDSR | 1

target: SpLsb4; assay: as above
Summary of the method: as §1

Binder | SPOT peptide array binding signal intensity
RKQRSIPLSPIVPES | 25.5
YLTRPLPSTPNEDSR | 2190

target: SpMyo1; assay: as above
Summary of the method: as §1

Binder | SPOT peptide array binding signal intensity
RKQRSIPLSPIVPES | 3
YLTRPLPSTPNEDSR | 60.2

target: SpNbp2; assay: as above
Summary of the method: as §1

Binder | SPOT peptide array binding signal intensity
RKQRSIPLSPIVPES | 115
YLTRPLPSTPNEDSR | ≤ 0

target: SpPex13; assay: as above
Summary of the method: as §1

Binder | SPOT peptide array binding signal intensity
RKQRSIPLSPIVPES | ≤ 0
YLTRPLPSTPNEDSR | 1.5

target: SpRvs167; assay: as above
Summary of the method: as §1

Binder | SPOT peptide array binding signal intensity
RKQRSIPLSPIVPES | 18.8
YLTRPLPSTPNEDSR | 777

target: SpSla1-D1-D2; assay: as above
Summary of the method: as §1

Binder | SPOT peptide array binding signal intensity
RKQRSIPLSPIVPES | ≤ 0
YLTRPLPSTPNEDSR | 9

target: SpSla1-D3; assay: as above
Summary of the method: as §1

Binder | SPOT peptide array binding signal intensity
RKQRSIPLSPIVPES | 1
YLTRPLPSTPNEDSR | ≤ 0

target: AgAbp1; assay: as above
Summary of the method: as §1

Binder | SPOT peptide array binding signal intensity
YLTRPLPSTPNEDSR | 7

target: AgBbc1; assay: as above
Summary of the method: as §1

Binder | SPOT peptide array binding signal intensity
YLTRPLPSTPNEDSR | 39.5

target: AgBem1-D1; assay: as above
Summary of the method: as §1

Binder | SPOT peptide array binding signal intensity
YLTRPLPSTPNEDSR | ≤ 0

target: AgBzz1-D1; assay: as above
Summary of the method: as §1

Binder | SPOT peptide array binding signal intensity
YLTRPLPSTPNEDSR | 17.5

target: AgBzz1-D2; assay: as above
Summary of the method: as §1

Binder | SPOT peptide array binding signal intensity
YLTRPLPSTPNEDSR | ≤ 0

target: AgCyk3; assay: as above
Summary of the method: as §1

Binder | SPOT peptide array binding signal intensity
YLTRPLPSTPNEDSR | 42

target: AgFus1; assay: as above
Summary of the method: as §1

Binder | SPOT peptide array binding signal intensity
YLTRPLPSTPNEDSR | ≤ 0

target: AgHof1; assay: as above
Summary of the method: as §1

Binder | SPOT peptide array binding signal intensity
YLTRPLPSTPNEDSR | 13.2

target: AgHse1; assay: as above
Summary of the method: as §1

Binder | SPOT peptide array binding signal intensity
YLTRPLPSTPNEDSR | ≤ 0

target: AgLsb1; assay: as above
Summary of the method: as §1

Binder | SPOT peptide array binding signal intensity
YLTRPLPSTPNEDSR | 96

target: AgLsb4; assay: as above
Summary of the method: as §1

Binder | SPOT peptide array binding signal intensity
YLTRPLPSTPNEDSR | 853

target: AgMyo5; assay: as above
Summary of the method: as §1

Binder | SPOT peptide array binding signal intensity
YLTRPLPSTPNEDSR | 2.25

target: AgNbp2; assay: as above
Summary of the method: as §1

Binder | SPOT peptide array binding signal intensity
YLTRPLPSTPNEDSR | ≤ 0

target: AgRvs167; assay: as above
Summary of the method: as §1

Binder | SPOT peptide array binding signal intensity
YLTRPLPSTPNEDSR | 404

target: AgSho1; assay: as above
Summary of the method: as §1

Binder | SPOT peptide array binding signal intensity
YLTRPLPSTPNEDSR | 1790

target: AgSla1-D1-D2; assay: as above
Summary of the method: as §1

Binder | SPOT peptide array binding signal intensity
YLTRPLPSTPNEDSR | 1

target: AgSla1-D3; assay: as above
Summary of the method: as §1

Binder | SPOT peptide array binding signal intensity
YLTRPLPSTPNEDSR | ≤ 0

target: CaAbp1-D1; assay: as above
Summary of the method: as §1

Binder | SPOT peptide array binding signal intensity
YLTRPLPSTPNEDSR | 11

target: CaAbp1-D2; assay: as above
Summary of the method: as §1

Binder | SPOT peptide array binding signal intensity
YLTRPLPSTPNEDSR | 7

target: CaBbc1; assay: as above
Summary of the method: as §1

Binder | SPOT peptide array binding signal intensity
YLTRPLPSTPNEDSR | 134

target: CaBem1-D1; assay: as above
Summary of the method: as §1

Binder | SPOT peptide array binding signal intensity
YLTRPLPSTPNEDSR | ≤ 0

target: CaBzz1-D1; assay: as above
Summary of the method: as §1

Binder | SPOT peptide array binding signal intensity
YLTRPLPSTPNEDSR | 42

target: CaBzz1-D2; assay: as above
Summary of the method: as §1

Binder | SPOT peptide array binding signal intensity
YLTRPLPSTPNEDSR | 12.5

target: CaCyk3; assay: as above
Summary of the method: as §1

Binder | SPOT peptide array binding signal intensity
YLTRPLPSTPNEDSR | 8

target: CaFus1; assay: as above
Summary of the method: as §1

Binder | SPOT peptide array binding signal intensity
YLTRPLPSTPNEDSR | ≤ 0

target: CaHof1; assay: as above
Summary of the method: as §1

Binder | SPOT peptide array binding signal intensity
YLTRPLPSTPNEDSR | 69.8

target: CaHse1; assay: as above
Summary of the method: as §1

Binder | SPOT peptide array binding signal intensity
YLTRPLPSTPNEDSR | 28.5

target: CaLsb1; assay: as above
Summary of the method: as §1

Binder | SPOT peptide array binding signal intensity
YLTRPLPSTPNEDSR | ≤ 0

target: CaLsb4; assay: as above
Summary of the method: as §1

Binder | SPOT peptide array binding signal intensity
YLTRPLPSTPNEDSR | 406

target: CaMyo5; assay: as above
Summary of the method: as §1

Binder | SPOT peptide array binding signal intensity
YLTRPLPSTPNEDSR | ≤ 0
